Measurements as given in article PMC6792352, “Limited Chemical Structural Diversity Found to Modulate Thyroid Hormone Receptor in the Tox21 Chemical Library” (Environmental Health Perspectives, 2019).
Counter-ions that a name gives are not always drawn.

tested on: thyroid hormone receptor (endogenous TRα and TRβ); design: species or system GH3-TRE-Luc (rat pituitary); GH3-TRE-Luc luciferase reporter, antagonist mode against 1 nM T3, loss of signal, qHTS; conditions: read-out: Average AC50 (uM) GH3-TRE-Antag, antagonist mode, 1 nM T3, no GH3 cytotoxicity hit

Row | SMILES | AC50
1 | NNc1nnc(Cc2ccncc2)c2ccccc12 [Picodralazine] | 3.28 µM
2 | CC(C)Oc1ccc2c(=O)c(-c3ccccc3)coc2c1 [Ipriflavone] | 25 µM
3 | CCO[Si](CC(C)C)(OCC)OCC [Triethoxy(2-methylpropyl)silane] | 66.1 µM
4 | Cc1cc(O)c2c(O)c3c(O)cccc3cc2c1 [Chrysarobin] | 28.1 µM
5 | CC(C)Oc1cccc(NC(=O)c2ccccc2C(F)(F)F)c1 [Flutolanil] | > 90 µM
6 | CC(=O)[C@@]1(O)CC[C@H]2[C@@H]3C=C(Cl)C4=CC(=O)CC[C@]4(C)[C@H]3CC[C@@]21C [Chlormadinone] | 30.7 µM
7 | C[C@](N)(Cc1ccc(O)c(O)c1)C(=O)O [Methyldopa sesquihydrate] | > 50 µM
8 | CC(C)(C)c1ccc(CCC=O)cc1 [3-(4-tert-Butylphenyl)propanal] | 56.6 µM
9 | CCN(Cc1cccc(S(=O)(=O)O)c1)c1ccc(C(=C2C=CC(=[N+](CC)Cc3cccc(S(=O)(=O)[O-])c3)C=C2)c2ccccc2)cc1 [FD&C Green No. 1] | 66.2 µM
10 | CC1(C)NC(=O)N(c2ccc([N+](=O)[O-])c(C(F)(F)F)c2)C1=O [Nilutamide] | 38.5 µM
11 | CC(C)=CC1C(C(=O)OC(C#N)c2cccc(Oc3ccccc3)c2)C1(C)C (centres unmarked) [Cyphenothrin] | 79.9 µM
12 | CC(C)=CCC/C(C)=C/CC/C(C)=C/CC/C(C)=C/CC1=C(C)C(=O)c2ccccc2C1=O [Menatetrenone] | 24.9 µM
13 | CCCCOC(=O)c1ccc(N)cc1 [Butyl 4-aminobenzoate] | 21.8 µM
14 | C=CCOC(Cn1ccnc1)c1ccc(Cl)cc1Cl (centres unmarked) [Imazalil sulfate] | 28.4 µM
15 | Cc1nc2ccccn2c(=O)c1CCN1CCC(C(=O)c2ccc(F)cc2)CC1 [Pirenperone] | 47 µM
16 | Cc1oc(=O)oc1CN1CCN(c2cc3c(cc2F)c(=O)c(C(=O)O)c2n3C(C)S2)CC1 (centres unmarked) [Prulifloxacin] | > 50 µM
17 | CCCCCCCCCCCCCC(=O)OCC(O)CO (centres unmarked) [Tetradecanoic acid, 2,3-dihydroxypropyl ester] | 61.9 µM
18 | C=C1C[C@H]2[C@@H]3C=C(C)C4=CC(=O)CC[C@]4(C)[C@H]3CC[C@]2(C)[C@@]1(OC(C)=O)C(C)=O [Melengestrol acetate] | 26.6 µM
19 | COc1cc2c(cc1N)oc1ccccc12 [2-Methoxy-3-aminodibenzofuran] | 84.6 µM

Row | SMILES | AC50
20 | C[C@]12C[C@H](O)[C@H]3[C@@H](CCC4=CC(=O)CC[C@@]43C)[C@@H]1CC[C@@H]2C(=O)CO [Corticosterone] | > 50 µM
21 | CCCc1c(OCCCOc2ccc(OCC(=O)O)cc2)ccc(C(C)=O)c1O [4-[3-(4-Acetyl-3-hydroxy-2-propylphenoxy)propoxy]phenoxy-acetic acid] | 85.9 µM
22 | CCCCCC(C=O)=Cc1ccccc1 [Pentylcinnamaldehyde] | > 50 µM
23 | CC[C@H](C)[C@@H](C(=O)O)n1sc2ccccc2c1=O [(2S,3S)-3-Methyl-2-(3-oxo-1,2-benzothiazol-2(3H)-yl)pentanoic acid] | > 90 µM
24 | COc1cccc(N)c1 [3-Methoxyaniline] | 80.8 µM
25 | CC/C=C\C/C=C\C/C=C\CCCCCCCC(=O)OCC [Ethyl linolenate] | 65.3 µM
26 | CCOC(=O)Oc1c(OC)cc(C(=O)O[C@@H]2C[C@@H]3CN4CCc5c([nH]c6cc(OC)ccc56)[C@H]4C[C@@H]3[C@H](C(=O)OC)[C@H]2OC)cc1OC [Syrosingopine] | 19 µM
27 | CCCCC(CC)COC(=O)c1ccccc1C(=O)O (centres unmarked) [MEHP] | 70.2 µM
28 | CSc1ccc(/C=C2/C(C)=C(CC(=O)O)c3cc(F)ccc32)cc1 [Sulindac sulfide] | 24 µM
29 | CC(C)(C)c1ccc(OC(=O)c2ccccc2O)cc1 [4-tert-Butylphenyl salicylate] | > 90 µM
30 | Cc1c(COC(=O)[C@@H]2[C@H](/C=C(\Cl)C(F)(F)F)C2(C)C)cccc1-c1ccccc1 (racemic) [Bifenthrin] | 17.5 µM
31 | CC(=O)O[C@]1(C(C)=O)CC[C@H]2[C@@H]3C=C(C)C4=CC(=O)CC[C@]4(C)[C@H]3CC[C@@]21C [Megestrol acetate] | > 20 µM
32 | CCOc1ccc2[nH]cc(C(=O)NCc3ccccc3)c(=O)c2n1 [CP-457920] | 45.2 µM
33 | CC/C=C(\C(=O)N[C@@H]1C(=O)N2C(C(=O)OCOC(=O)C(C)(C)C)=C(COC(N)=O)CS[C@H]12)c1csc(N)n1 [Cefcapene pivoxil hydrochloride] | 49.5 µM
34 | CC1(C)CC/C(=C\c2ccc(Cl)cc2)C1(O)Cn1cncn1 (centres unmarked) [Triticonazole] | > 90 µM
35 | O=C(c1ccccc1)c1ccc(O)cc1O [2,4-Dihydroxybenzophenone] | 87 µM
36 | CCCCCCC[N+](CC)(CC)CCCCc1ccc(Cl)cc1 [Clofilium tosylate] | 16.3 µM
37 | O=C(Oc1ccccc1)c1ccc2ccccc2c1O [Phenyl 1-hydroxy-2-naphthoate] | 84.9 µM
38 | CCCCc1c(C)nc(NCC)nc1OS(=O)(=O)N(C)C [Bupirimate] | > 90 µM
